# Laboratory results as given in the supplement of paper PMC8047044.
# Tested on: Neuro-2a
# Experiment: neurite formation score, plate-normalized to DMSO control mean 5.04 (score (0-8 scale)); higher = more or longer neurites
# Conditions: 0.1 µM
# Method: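 Neuro-2a mouse neuroblastoma cells in PLL-coated 96-well plates were pre-treated for 1 h in DMEM(+) with each kinase inhibitor at 0.1 µM, then switched to serum-free DMEM(-) with inhibitor to induce neurite outgrowth and fixed about 2-3 h later. Three blinded observers scored neurite formation from 0 (no neurites) to 8 (long neurites on almost all cells).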
row,Structure (SMILES),neurite formation score
1,O=c1[nH]c2ccccc2n1C1CCN(Cc2ccc(-c3[nH]c4cc5ncnc5cc4nc3-c3ccccc3)cc2)CC1 [AKT inhibitor VIII],3.38
2,COc1cc([C@@H]2c3cc4c(cc3[C@H](O)[C@H]3COC(=O)[C@@H]23)OCO4)cc(OC)c1OC,2.38
3,Cn1cc(C2=C(c3cn(C4CCN(Cc5ccccn5)CC4)c4ccccc34)C(=O)NC2=O)c2ccccc21,2.38
4,O=c1[nH]c2ccc(Cl)cc2c(N[C@@H]2CN3CCC2CC3)c1-c1nc2ccccc2[nH]1,4.92
5,N#CC(C#N)=Cc1ccc(O)c(O)c1,5.38
6,Cc1ccccc1-n1c(Cn2cnc3c(N)ncnc32)nc2cccc(C)c2c1=O,4.75
7,CC(C)(C)c1cc(C=C(C#N)C#N)cc(Br)c1O,5.04
8,COC[C@H]1OC(=O)c2coc3c2[C@@]1(C)C1=C(C3=O)[C@@H]2CCC(=O)[C@@]2(C)C[C@H]1OC(C)=O [Wortmannin],4.58
9,CCN1CCN(C(=O)Cc2ccc(Nc3ncc(F)c(Nc4ccc(C(=O)Nc5ccccc5Cl)cc4)n3)cc2)CC1 [Aurora A Inhibitor I],4.92
10,CC(C)(C)c1cc(C=C(C#N)C#N)cc(C(C)(C)C)c1O [Tyrphostin 9],4.92
11,COc1ccc(N(C(=O)Oc2c(C)cccc2C)c2ccnc(Nc3ccc(N4CCN(C)CC4)cc3)n2)c(OC)c1,5.08
12,COc1ccc2c(c[n+](C)c3c4cc5c(cc4ccc23)OCO5)c1OC [Chelerythrine Chloride],4.04
